# Data from PubChem BioAssay.
# Records with an inconclusive call do not appear. Active and inactive are the calls of the source. Cut-off read from the data, not from the text of the source, unless noted: active = inhibition above about 80%; inactive = the rest.
# Key:
# [1] = growth inhibition of DIPG glioma cells, dose response, cell-based, SU-DIPG-XVII, MIPE5.0, CellTiter-Glo, qHTS (AID 1347060; cut-off not given, nearly all actives have AC50 up to about 26 µM;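 for AC50: cells exposed to compound for 48 hours before viability readout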); settings: SU-DIPG-XVII viability, CellTiter-Glo ATP luminescence
# [2] = growth inhibition of DIPG glioma cells, dose response, cell-based, SU-DIPG-XIII, MIPE5.0, CellTiter-Glo, qHTS (AID 1347064; cut-off not given, nearly all actives have AC50 up to about 23 µM;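 for AC50: cells exposed to compound for 48 hours before the viability read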); settings: SU-DIPG-XIII viability, CellTiter-Glo ATP luminescence
# [3] = viability loss in pontine glioma line – cell-based, SU-DIPG-XXV, MIPE5.0, CellTiter-Glo, qHTS, dose response (AID 1347065; cut-off not given, nearly all actives have AC50 up to about 26 µM;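 note: cells exposed to compound for 48 hours before ATP readout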); settings: CellTiter-Glo ATP luminescence
# [4] = JHH-DIPG-1 glioma cell viability, MIPE5.0 library, CellTiter-Glo luminescence, qHTS (AID 1347067; cut-off not given, nearly all actives have AC50 up to about 26 µM;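 note: cells exposed to compound for 48 hours before readout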); settings: JHH-DIPG-1 glioma viability, CellTiter-Glo ATP luminescence
# [5] = SU-DIPG-XXV glioma cell viability, MIPE5.0 library, qHTS (AID 1347068; cut-off not given, nearly all actives have IC50 up to about 30 µM)
# [6] = LFS_MB_P medulloblastoma growth inhibition, cell-based, chromothripsis tumors, cisplatin or BGB combos (AID 1671449); settings: LFS_MB_P medulloblastoma cells;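 note: cells exposed for 96 hours; 0% = vehicle DMSO and 100% = killing by high DMSO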
# [7] = HDN33 neuroblastoma growth inhibition, cell-based, chromothripsis tumors, cisplatin or BGB combos (AID 1671450); settings: HDN33 neuroblastoma cells, stronger effect = higher value;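 note: cells exposed to compound for four days; 0% = vehicle DMSO and 100% = cell killing by high DMSO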
# [8] = ICB984 medulloblastoma cell growth inhibition, synergistic combos for chromothripsis tumors, cisplatin or BGB combos (AID 1671451; call rule not given here;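 note: cells exposed for 96 hours before readout; 0% = vehicle DMSO and 100% = killing by high DMSO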); settings: ICB984 medulloblastoma cells, drug combinations, stronger effect = higher value
# [9] = LFS_MB_1R medulloblastoma cell growth inhibition, synergistic combos for chromothripsis tumors, cisplatin or BGB combos (AID 1671452); settings: LFS_MB_1R medulloblastoma cells, stronger effect = higher value;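 note: cells exposed for 96 hours before readout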
# [10] = HTB85 osteosarcoma cell growth inhibition, synergistic combos for chromothripsis tumors, BGB or cisplatin IC20 combos (AID 1671453); settings: HTB85 osteosarcoma cells, drug combinations, stronger effect = higher value;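 note: cells exposed for 96 hours before readout; 0% = vehicle DMSO and 100% = high DMSO killing control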
# [11] = CRL2098 osteosarcoma cell growth inhibition, synergistic combos for chromothripsis tumors, BGB or cisplatin IC20 combos (AID 1671454); settings: CRL2098 osteosarcoma cells, drug combinations, stronger effect = higher value;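 note: cells exposed for 96 h before readout; 0% = vehicle DMSO and 100% = killing by high DMSO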
# [12] = HD-MB03 medulloblastoma cell growth inhibition, synergistic combos for chromothripsis tumors, BGB or cisplatin IC20 combos (AID 1671455; in the data active = inhibition above about 83%;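 note: 0% = vehicle DMSO and 100% = high DMSO as cytotoxic control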); settings: HD-MB03 medulloblastoma cells, stronger effect = higher value
# [13] = UWB1.289 ovarian carcinoma cell growth inhibition, synergistic combos for chromothripsis tumors, BGB or cisplatin combos (AID 1671456); settings: UWB1.289 ovarian carcinoma cells, stronger effect = higher value;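 note: cells exposed to compound for four days; 0% = vehicle DMSO and 100% = killing by high DMSO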
# [14] = LFS_MB_2R medulloblastoma cell growth inhibition, synergistic combos for chromothripsis tumors, cisplatin combos (AID 1671457); settings: LFS_MB_2R medulloblastoma cells, stronger effect = higher value;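 note: cells exposed to compound for four days before readout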
# [15] = MDA-MB-436 breast carcinoma cell growth inhibition, synergistic combos for chromothripsis tumors, BGB or cisplatin combos (AID 1671458; call rule not given here;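 note: cells exposed for 96 hours; 0% = vehicle DMSO and 100% = killing by high DMSO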); settings: MDA-MB-436 breast carcinoma growth inhibition, drug combinations, stronger effect = higher value
# [16] = UWB1.289_BRCA1 ovarian cancer growth, cell-based, BGB or cisplatin combinations (AID 1671459); settings: UWB1.289 BRCA1 ovarian carcinoma, drug combinations, stronger effect = higher value
# [17] = human astrocyte viability loss, single and combined drugs, cytotoxicity control for chromothriptic childhood tumor combination screen, cell-based, BGB or cisplatin IC20 combos (AID 1671460); settings: Human astrocytes, drug combinations, stronger effect = higher value;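 note: cells exposed to compounds for 96 hours before viability readout; 0% = vehicle and 100% = killing control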
# [18] = growth inhibition of BT084 medulloblastoma cells, cell-based, ICGC_MB145, cisplatin and BGB IC40 combos (AID 1671461); settings: drug combinations, stronger effect = higher value;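 note: cells exposed to drugs for 96 hours; 0% = vehicle DMSO and 100% = high DMSO full killing control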
# [19] = growth inhibition of RCMB18 medulloblastoma cells, cell-based, cisplatin and BGB IC40 combos (AID 1671462); settings: stronger effect = higher value;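 note: cells exposed to compound for four days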
# [20] = growth inhibition of CRL1545 osteosarcoma cells, cell-based, cisplatin and BGB IC20 combos (AID 1671464); settings: stronger effect = higher value;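 note: cells exposed to compound for 96 hours before readout; 0% = vehicle DMSO and 100% = high DMSO killing control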
# [21] = growth inhibition of DIPG glioma cells, dose response, cell-based, JHH-DIPG-1, MIPE4.0, CellTiter-Glo, qHTS (AID 1347062; cut-off not given, nearly all actives have AC50 up to about 27 µM;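 note: cells exposed to compound for two days before readout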); settings: JHH-DIPG-1 viability, CellTiter-Glo ATP luminescence
# [22] = growth inhibition of DIPG glioma cells, dose response, cell-based, SU-DIPG-IV, MIPE4.0, CellTiter-Glo, qHTS (AID 1347063; cut-off not given, nearly all actives have AC50 up to about 30 µM;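 note: compound exposure lasted 48 hours before the viability readout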); settings: SU-DIPG-IV viability, CellTiter-Glo ATP luminescence
# [23] = SU-DIPG-VI glioma cell viability, MIPE4.0 library, CellTiter-Glo luminescence, qHTS (AID 1347066; cut-off not given, nearly all actives have AC50 up to about 30 µM;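 note: cells exposed to compound for 48 hours before readout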); settings: CellTiter-Glo ATP luminescence
# [24] = measured here: combination with BGB IC40, at 0.05 µM
# [25] = measured here: with BGB IC20 combination, at 0.5 µM
# [26] = measured here: with cisplatin IC20 combination, at 0.5 µM
# [27] = measured here: combination with cisplatin, at 0.5 µM
# [28] = measured here: combination with cisplatin, at 5 µM
smiles,measurement,setting,value
Cn1c(COP(=O)(NCCBr)NCCBr)cnc1[N+](=O)[O-],AC50,[1],20.9 µM (active)
same,outcome,[2],inactive
same,outcome,[3],inactive
same,outcome,[4],inactive
same,outcome,[5],inactive
same,inhibition,"[6]; at 0.5 µM, stronger effect = higher value",16.6% (inactive)
same,inhibition,"[6]; measured here: combination with BGB IC20, at 0.005 µM",-38.7%
same,inhibition,"[6]; measured here: combination with BGB IC40, at 0.005 µM",-32.5%
same,inhibition,[6]; [24],-39.8%
same,inhibition,"[6]; measured here: combination with cisplatin, at 0.5 µM, stronger effect = higher value",62.9%
same,inhibition,"[6]; measured here: combination with cisplatin, at 5 µM, stronger effect = higher value",-58.8%
same,inhibition,"[7]; BGB combo, at 5 µM",19.8%
same,inhibition,[7]; at 0.5 µM,-18.8% (inactive)
same,inhibition,"[7]; cisplatin combo, at 5 µM",19.2%
same,inhibition,[7]; [25],-21.2%
same,inhibition,[7]; [26],-10.2%
same,inhibition,"[7]; single agent, at 5 µM",80.3%
same,inhibition,"[8]; BGB IC20 combo, at 0.005 µM",-13.2%
same,inhibition,"[8]; BGB IC40 combo, at 0.005 µM",-25.1%
same,inhibition,"[8]; BGB IC40 combo, at 0.05 µM",-34.6%
same,inhibition,[8]; at 0.5 µM,-26% (inactive)
same,inhibition,"[8]; cisplatin combo, at 0.05 µM",-39.4%
same,inhibition,"[8]; cisplatin combo, at 0.5 µM",-24.4%
same,inhibition,"[8]; cisplatin combo, at 5 µM",-33.7%
same,inhibition,"[8]; measured here: 5 uM single agent, at 5 µM",-29.2%
same,inhibition,[9]; at 0.5 µM,-28.2% (inactive)
same,inhibition,[9]; [24],-23.6%
same,inhibition,[9]; [27],-60.8%
same,inhibition,[9]; [28],3.76%
same,inhibition,[10]; at 0.5 µM,-13.1% (inactive)
same,inhibition,"[10]; measured here: with BGB IC20, at 0.5 µM",-24.6%
same,inhibition,"[10]; measured here: with BGB IC20, at 5 µM",10.3%
same,inhibition,"[10]; measured here: with cisplatin IC20, at 0.5 µM",-0.449%
same,inhibition,"[10]; measured here: with cisplatin IC20, at 5 µM",2.49%
same,inhibition,"[10]; single agent, at 5 µM",1.71%
same,inhibition,[11]; at 0.5 µM,-67.6% (inactive)
same,inhibition,"[11]; measured here: combination with BGB at IC20, at 0.5 µM",-30.9%
same,inhibition,"[11]; measured here: combination with cisplatin at IC20, at 0.5 µM",-117%
same,inhibition,[12]; at 0.5 µM,-3.14% (inactive)
same,inhibition,"[12]; measured here: combo with BGB at IC20, at 0.5 µM",-10.4%
same,inhibition,"[12]; measured here: combo with cisplatin at IC20, at 0.5 µM",4.61%
same,inhibition,[13]; at 0.5 µM,3.29% (inactive)
same,inhibition,"[13]; measured here: inhibition with BGB combination, at 0.05 µM",-25.1%
same,inhibition,"[13]; measured here: inhibition with cisplatin combination, at 0.05 µM",-14.8%
same,inhibition,[14]; at 0.5 µM,-29.8% (inactive)
same,inhibition,[14]; [27],-33.9%
same,inhibition,[14]; [28],-23.3%
same,inhibition,[15]; at 0.5 µM,-13.5% (inactive)
same,inhibition,"[15]; measured here: BGB combination, at 0.5 µM",-12%
same,inhibition,"[15]; measured here: BGB combination, at 5 µM",10.1%
same,inhibition,"[15]; measured here: cisplatin combination, at 0.5 µM",-29.2%
same,inhibition,"[15]; measured here: cisplatin combination, at 5 µM",7.72%
same,inhibition,"[16]; BGB combination, concentration series, at 5 µM",-3.84%
same,inhibition,[16]; at 0.5 µM,-16% (inactive)
same,inhibition,"[16]; cisplatin combination, concentration series, at 5 µM",-17.2%
same,inhibition,[17]; at 0.5 µM,-2.6% (inactive)
same,inhibition,"[17]; measured here: combo with BGB IC20, at 0.5 µM",-17%
same,inhibition,"[17]; measured here: combo with cisplatin IC20, at 0.5 µM",9.13%
same,inhibition,[18]; at 0.5 µM,-25.1% (inactive)
same,inhibition,"[18]; cisplatin combination, at 0.5 µM",-38.4%
same,inhibition,"[18]; cisplatin combination, at 5 µM",-11.7%
same,inhibition,"[18]; measured here: BGB IC40 combination 0.05 uM, at 0.05 µM",14.8%
same,inhibition,"[18]; single agent, at 5 µM",-36.3%
same,inhibition,[19]; at 0.5 µM,-3.65% (inactive)
same,inhibition,"[19]; cisplatin combo, at 5 µM",1.65%
same,inhibition,"[19]; measured here: BGB IC40 combination, at 0.05 µM",-12.5%
same,inhibition,[19]; [27],13.3%
same,inhibition,"[19]; single agent, at 5 µM",-38.1%
same,inhibition,[20]; at 0.5 µM,-36.2% (inactive)
same,inhibition,[20]; [25],-10%
same,inhibition,[20]; [26],-51.7%
same,inhibition,"[20]; single agent, at 0.05 µM",-14%
same,inhibition,"[20]; single agent, at 5 µM",52.6%
CC[C@H]1/C=C\C=C/C[C@@H](C)[C@H](O)[C@@](C)(O)C(=O)[C@@H](C)[C@H](O)[C@@H](C)C(=O)[C@@H](C)[C@H](O)[C@@H](C)/C=C/C(=O)O[C@@H]2[C@H](C)[C@H](CC1)O[C@]1(CC[C@H](C)[C@H](C[C@@H](C)O)O1)[C@H]2C,AC50,[1],10.5 µM (active)
same,AC50,[21],20.9 µM (active)
same,AC50,[22],10.5 µM (active)
same,AC50,[2],7.42 µM (active)
same,AC50,[3],0.00525 µM (active)
same,AC50,[23],6.62 µM (active)
same,AC50,[4],0.0661 µM (active)
C[C@H]1[C@H](O)[C@@H](C)/C=C/C=C/CC/C=C/C=C/C=C/C=C/[C@H](O[C@@H]2O[C@H](C)[C@@H](O)[C@H](N)[C@@H]2O)C[C@@H]2O[C@](O)(C[C@@H](O)[C@H](O)CC[C@@H](O)C[C@@H](O)C[C@@H](O)CC(=O)O[C@H]1C)C[C@H](O)[C@H]2C(=O)O,outcome,[1],inactive
same,outcome,[2],inactive
same,outcome,[3],inactive
same,outcome,[4],inactive
same,outcome,[5],inactive
